The structures appear in SMILES notation. Out of some 310,000 compounds screened, about 14,000 (4.5%) showed an effect of 50% or more. The effect is printed as a negative number. Shown is part of a subset that was picked to be rich in strong results.
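Further: peak tail current of the secondary pulse compared with the same well before compound.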

Sequence of human ether-à-go-go-related gene (hERG) potassium channel (Q12809 whole entry, looked up): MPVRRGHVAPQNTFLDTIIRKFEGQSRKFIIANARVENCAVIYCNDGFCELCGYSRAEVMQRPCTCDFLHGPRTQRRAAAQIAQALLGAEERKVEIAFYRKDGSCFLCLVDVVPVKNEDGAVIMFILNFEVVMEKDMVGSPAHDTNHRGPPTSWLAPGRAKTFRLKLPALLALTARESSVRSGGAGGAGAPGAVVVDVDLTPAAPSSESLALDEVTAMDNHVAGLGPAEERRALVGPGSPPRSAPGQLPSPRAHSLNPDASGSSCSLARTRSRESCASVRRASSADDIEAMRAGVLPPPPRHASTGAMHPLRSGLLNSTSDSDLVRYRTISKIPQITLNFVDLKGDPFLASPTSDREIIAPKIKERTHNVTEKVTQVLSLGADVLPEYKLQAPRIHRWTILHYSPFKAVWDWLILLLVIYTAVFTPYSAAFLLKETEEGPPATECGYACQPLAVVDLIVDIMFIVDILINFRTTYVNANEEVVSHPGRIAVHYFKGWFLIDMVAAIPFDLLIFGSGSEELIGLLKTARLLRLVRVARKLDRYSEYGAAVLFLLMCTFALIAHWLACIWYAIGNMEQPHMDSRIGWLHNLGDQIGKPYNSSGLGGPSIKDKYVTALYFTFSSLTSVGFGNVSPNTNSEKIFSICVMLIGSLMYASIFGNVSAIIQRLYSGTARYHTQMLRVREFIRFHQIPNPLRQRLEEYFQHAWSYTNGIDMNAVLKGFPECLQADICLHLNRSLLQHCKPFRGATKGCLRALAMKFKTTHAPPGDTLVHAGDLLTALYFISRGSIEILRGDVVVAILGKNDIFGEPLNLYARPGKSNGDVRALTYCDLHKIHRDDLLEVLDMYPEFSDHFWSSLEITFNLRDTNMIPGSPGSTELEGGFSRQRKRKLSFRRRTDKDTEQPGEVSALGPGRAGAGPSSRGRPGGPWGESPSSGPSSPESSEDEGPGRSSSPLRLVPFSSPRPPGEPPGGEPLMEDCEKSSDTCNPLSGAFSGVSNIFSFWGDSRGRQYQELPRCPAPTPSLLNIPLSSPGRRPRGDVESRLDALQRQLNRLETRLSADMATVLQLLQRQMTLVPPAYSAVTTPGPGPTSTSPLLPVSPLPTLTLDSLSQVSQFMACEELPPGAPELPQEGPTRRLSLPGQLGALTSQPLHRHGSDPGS

The assay concerns the target human ether-à-go-go-related gene (hERG) potassium channel (human, UniProt Q12809). The assay can be described thus: primary screen, population patch clamp on CHO cells stably expressing hERG; higher = less effect of the substance.
On to `COc1cccc(C(=O)NC2CC3CCCC(C2)N3CC(=O)Nc2ccc(N(C)C)cc2)c1` (stereo not drawn), for which the “hERG current change (%, negative = inhibition) at 10uM” value is on record as -49.3%. To `Cc1cc2nc(-c3ccc(SCC(=O)Nc4ccc(S(=O)(=O)N5CCCC5)cc4)nc3)[nH]c2cc1C` belongs 8.52%; to `Fc1ccc(-c2cc(C(F)(F)F)nc(N3CCCCC3)n2)cc1`, 19.5%; to `COc1ccc(CCNC(=O)c2ccccc2OCc2c(C)noc2C)cc1`, -26.4%. As for `COc1ccccc1C1CCN(Cc2cccc3ccccc23)CC1`, the “hERG current change (%, negative = inhibition) at 10uM” value was -13.9%.

For `N#CCCN(C(=O)Nc1ccc(Cl)c(Cl)c1)c1ccccc1`, the “hERG current change (%, negative = inhibition) at 10uM” value is given as -0.506%.

For the compound `CCc1ccc(N2CC(O)(c3cccs3)[N+]3=C2SCCC3)cc1.[Br-]` (stereo not drawn), the “hERG current change (%, negative = inhibition) at 10uM” value is recorded as -70%. To `COc1cc(CNCCN2CCOCC2)ccc1OCc1ccc(Cl)cc1Cl.Cl` belongs -69.7%; to `CC(=O)N1c2c(cc(Br)cc2S(=O)(=O)N2CCOCC2)CC1C` (stereo not drawn), -0.158%; to `CCCCNc1nc(-c2ccccc2)nc(-n2ccnc2)n1`, 12.2%.

Turning to `Cc1cccc(NC(=S)N(CCc2ccncc2)C(C)C)c1C`, the “hERG current change (%, negative = inhibition) at 10uM” value was -8.61%. Turning to `O=C1/C(=C/c2ccncc2)N2CCC1CC2`, the “hERG current change (%, negative = inhibition) at 10uM” value was 2.32%. Take `CNc1nc(Sc2ccc(C)cc2)cc(C(F)(F)F)n1`: the “hERG current change (%, negative = inhibition) at 10uM” value was 15.5%. To `CCOC(=O)/C(C#N)=C/c1ccc(OC(=O)c2ccccn2)cc1` belongs -5.99%; to `CS(=O)(=O)Nc1ccc(C2=NN(S(=O)(=O)c3ccccc3)C(c3cccs3)C2)cc1` (stereo not drawn), -70.3%; to `COc1ccccc1N1CCN(C2CCN(S(=O)(=O)c3ccc(NC(C)=O)cc3)CC2)CC1`, 0.727%. Turning to `COc1cccc(CNC(=O)CN(C)S(=O)(=O)c2ccc3c(c2)n(C)c(=O)c(=O)n3C)c1`, the “hERG current change (%, negative = inhibition) at 10uM” value is 10.3%. Turning to `COC(=O)C1=C(c2cccc(OCc3ccccc3)c2)C[C@@H]2CC[C@H]1N2C(=O)NNCc1ccccc1`, the “hERG current change (%, negative = inhibition) at 10uM” value is on record as 10.8%. In the case of `CC[C@]12CCCN3CCc4c(n(c5ccccc45)C(=O)C1)[C@@H]32`, the “hERG current change (%, negative = inhibition) at 10uM” value is recorded as -75%. `CCN(CC(=O)Nc1c(F)cccc1F)C(=O)c1ccc(S(=O)(=O)NCc2ccco2)cc1`: the “hERG current change (%, negative = inhibition) at 10uM” value was 8.72%. The result for `COc1ccc(C(=O)NCCN2C(=O)S/C(=C\c3cccnc3)C2=O)cc1[N+](=O)[O-]` reads -63.8%; that for `O=C(CCc1ccncc1)N1CCCC(Nc2ccc(F)c(F)c2)C1` (stereo not drawn), -56%. Take `CN(CC(=O)Nc1ccccc1Br)C(=O)CCc1nc2ccccc2c(=O)[nH]1`: the “hERG current change (%, negative = inhibition) at 10uM” value is -15.8%.

In the case of `C=CCn1c(SCc2ccccc2)nnc1-c1cccnc1`, the “hERG current change (%, negative = inhibition) at 10uM” value is listed as -20.5%. `CCOC(=O)C1(CCOc2ccccc2)CCN(Cc2cccc(-n3cccn3)c2)CC1`: the “hERG current change (%, negative = inhibition) at 10uM” value was -79.3%. `O=C(CCC(=O)N1CCN(Cc2ccc(F)cc2)CC1)Nc1nnc(C2CCCCC2)s1`: the “hERG current change (%, negative = inhibition) at 10uM” value is given as 6.92%. To `Nc1cc(Cl)cc(C(=O)O)c1Cl` belongs 15.9%.

Take `Cc1cccc(Nc2ncnc3ccccc23)c1.Cl`: the “hERG current change (%, negative = inhibition) at 10uM” value was -5.93%. For the compound `c1cncc(-c2nc(NCCCn3ccnc3)c3ccccc3n2)c1`, the “hERG current change (%, negative = inhibition) at 10uM” value is reported as -53.5%. For the compound `O=C(N/N=C/c1cc([N+](=O)[O-])ccc1O)c1cc(-c2ccccc2)nc2ccccc12`, the “hERG current change (%, negative = inhibition) at 10uM” value was 12.3%. With `O=C1N=C(N2CCCC2)S/C1=C\c1cn[nH]c1-c1ccccc1`, the “hERG current change (%, negative = inhibition) at 10uM” value is listed as -4.48%. `CCCCCCNC(=O)c1cc(-c2ccco2)nc2ccccc12`: the “hERG current change (%, negative = inhibition) at 10uM” value is reported as -11.5%. For `Cc1cc([N+](=O)[O-])nn1CC(=O)Nc1cnc2ccccc2c1`, the “hERG current change (%, negative = inhibition) at 10uM” value is -81.1%. Consider `COc1cccc(N2C(=O)CC(N3CCN(C(=O)c4ccco4)CC3)C2=O)c1` (stereo not drawn), for which the “hERG current change (%, negative = inhibition) at 10uM” value stood at 9.29%. To `CCc1ccccc1N(CC(=O)N1CCCCC1)S(=O)(=O)c1ccccc1` belongs 10.6%; to `COc1cc(NC(=O)CSc2nc(=O)n(CCN3CCOCC3)c3c2CCCC3)cc(OC)c1`, -23.3%; to `COc1ccccc1C1CC(c2ccc(NS(C)(=O)=O)cc2)=NN1S(=O)(=O)c1ccccc1` (stereo not drawn), -69.6%.

As for `CCC(CC)C(=O)Nc1cc(C)cc(C)c1`, the “hERG current change (%, negative = inhibition) at 10uM” value amounted to 0.735%.

As for `COc1ccc(C(=O)CSc2ccc3nnc(-c4cccnc4)n3n2)cc1`, the “hERG current change (%, negative = inhibition) at 10uM” value is recorded as -70.3%. The result for `Nc1cc(=O)[nH]c(SCC(=O)NC2CCCc3ccccc32)n1` (stereo not drawn) reads 0.0692%; that for `CC12CN(C(=S)Nc3ccccc3)CC(C)(CN(C(=S)Nc3ccccc3)C1)C2=O`, 10.3%. With `O=C1c2ccc3c4c(ccc(c24)C(=O)N1c1cccc(O)c1)C(=O)N(c1cccc(O)c1)C3=O`, the “hERG current change (%, negative = inhibition) at 10uM” value was found to be 8.86%.

The values are drawn from article PMC4336329 (PLoS ONE, 2015).
